Source: PubChem BioAssay
Most compounds without a hit are left out; they make up all but 4.6% or so of the library.
D1 PAM – Potentiators of Human D1 Dopamine Receptor: qHTS; potentiation, % at 10 µM; HEK293 TREx D1 cells, calcium flux, dopamine EC20 potentiation; D(1A) dopamine receptor (Homo sapiens), P21728; hit rate 0.036% among 360,000; AID 504651, 2011; in the data active = potentiation above about 30%; also: 0% is about no effect
D1 ag – Allosteric Agonists of the Human D1 Dopamine Receptor: qHTS | D(1A) dopamine receptor (Homo sapiens), P21728 | HEK293 T-REx D1 cells, calcium flux, agonist mode | activation, % at 2 µM | hit rate 1% among 360,000; also: 0% is about no effect
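Inducible HEK293 T-REx D1 cells, force-coupled to calcium signalling, were plated at 4000 cells/well with tetracycline and held overnight at 30 C. After no-wash calcium dye loading, compound-evoked calcium rise over 180 s flagged agonists.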
TRHR agonist – qHTS for Small Molecule Agonists and Allosteric Enhancers of Human TRH Receptor: Primary Screen for Agonists; Thyrotropin-releasing hormone receptor (Homo sapiens), P34981; TRHR cells, calcium flux fluo-8, FDSS agonist mode; activation, % at 2 µM; hit rate 0.18% among 360,000; also: 0% is about no effect
Target sequence (P34981 whole entry, looked up): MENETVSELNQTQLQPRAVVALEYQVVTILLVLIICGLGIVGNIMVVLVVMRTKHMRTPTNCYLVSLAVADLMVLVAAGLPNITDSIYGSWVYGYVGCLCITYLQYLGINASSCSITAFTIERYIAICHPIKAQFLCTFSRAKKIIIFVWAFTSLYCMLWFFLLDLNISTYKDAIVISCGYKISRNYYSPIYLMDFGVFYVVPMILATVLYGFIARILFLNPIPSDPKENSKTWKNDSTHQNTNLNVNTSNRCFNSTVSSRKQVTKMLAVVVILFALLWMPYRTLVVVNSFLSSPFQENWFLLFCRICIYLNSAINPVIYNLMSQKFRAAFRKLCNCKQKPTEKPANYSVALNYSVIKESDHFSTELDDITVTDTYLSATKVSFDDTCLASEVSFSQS
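In this calcium-flux screen, cells bearing human TRHR are dye-loaded with fluo-8, baselined for 10 cycles, then exposed to library compounds; positive kinetic calcium responses during the agonist phase mark hits, with TRH as control.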
TRHR enhancer – qHTS for Small Molecule Agonists and Allosteric Enhancers of Human TRH Receptor: Primary Screen for Enhancers; Thyrotropin-releasing hormone receptor (Homo sapiens), P34981; TRHR cells, fluo-8 calcium fluorescence, EC20 TRH enhancement; enhancement, % at 2 µM; hit rate 0.66% among 360,000; AID 493056, 2011; in the data active = enhancement above about 30%; also: 0% is about no effect
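TRHR-expressing cells loaded with fluo-8 calcium dye were read kinetically (ex 480/em 530) during compound addition, then stimulated with an EC20 of TRH (10 nM final). Enhancement of the Gq-mediated intracellular calcium response was scored.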
D1 antagonist – Antagonist of Human D 1 Dopamine Receptor: qHTS; HEK293 TREx D1 cells, calcium flux, dopamine EC80; active compounds read low; activity change, negative = inhibition, % at 10 µM; D(1A) dopamine receptor (Homo sapiens), P21728; hit rate 3.2% among 360,000; in the data active = activity change below about -30%; also: % is scaled to controls: 0 for no effect and ±100 for the full control effect
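Calcium flux readout: force-coupled, inducible Hek293 Trex D1 line, cells induced overnight at 30 C with tetracycline, dye-loaded 30–90 min at RT. Antagonism scored against EC80 dopamine challenge given 180 s after compound.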
* = called active by the depositor; . = not tested or not shown; ! = a repeat was not active. Rule as the data show it, unless noted: active = activation above about 30%; inactive = the rest.

SMILES	D1 PAM	D1 ag	TRHR agonist	TRHR enhancer	D1 antagonist
Cc1cccc(N2CCN(C(=O)C3CCC(CNS(=O)(=O)c4cccs4)CC3)CC2)c1C (stereo unspecified)	-0.9	-3.1	-0.3	5.5	-4.0
CCC(C)NC(=O)CCC(=O)Nc1ccc2nc(N3CC(C)CC(C)C3)cc(C)c2c1 (stereo unspecified)	-6.2	4.9	1.1	2.2	-3.0
CC(C)(C)NCC(O)Cn1cc(C=O)c2ccccc21 (stereo unspecified)	4.5	2.4	1.7	2.0	12.7
COc1ccc(CN2CCC(CO)(CCOc3ccccc3)CC2)c(OC)c1C	-4.7	66.4*	1.5	2.4	-30.7*
CCCCCCOc1ccc(/C(C)=N/NC2=NCCN2)cc1	-5.2	39.1*	0.3	3.9	25.6
CCCN1C(=O)/C(=C/c2c(N3CCNC(=O)C3CC(=O)OC)nc3c(C)cccn3c2=O)SC1=S (stereo unspecified)	15.2	265.3*	75.7*	17.0	-30.1*
CSc1cccc(NC(=S)N(CCC(C)C)C(C)c2ccncc2)c1 (stereo unspecified)	-5.0	6.0	-0.7	1.0	-34.0*
O=C(CC(NCCc1ccccc1)C(=O)O)Nc1ccc(O)cc1 (stereo unspecified)	-7.5	1.8	0.5	-3.1	6.6
CCCOc1ccccc1C1C(C(=O)Nc2ccccc2)=C(C)Nc2nnnn21 (stereo unspecified)	-7.3	39.0*	-0.7	48.9*	5.3
Cc1ccc(-n2nc3c(c2NC(=O)c2ccc4c(c2)OCO4)CS(=O)(=O)C3)cc1	-5.2	1.1	-0.2	3.0	-6.9
COc1cc([N+](=O)[O-])ccc1NC(=O)NCC1CCN(Cc2ccc(Cl)cc2)CC1	-9.8	31.5*	3.2	15.6	-33.0*
CCN1CCN(c2cc(N3CCc4ccccc4C3)c(F)cc2[N+](=O)[O-])CC1	-9.5	6.3	0.9	1.5	-40.2*
COc1cccc(N2C(=O)C3C(C2=O)C3(c2ccccc2)c2ccccc2)c1 (stereo unspecified)	7.0	3.0	-0.4	-3.9	3.7
Cc1ccc(S(=O)(=O)Nc2ccc3c(c2)OCCO3)cc1	3.3	8.2	0.0	0.5	-20.7
O=C(CS(=O)(=O)c1c[nH]c2ccccc12)N1CCCc2ccccc21	-3.4	-2.2	-0.2	-0.3	-49.9*
OCCC1CN(Cc2cccn2-c2nccs2)CCN1C1CCCCC1 (stereo unspecified)	-1.2	0.8	0.5	-1.0	0.1
Cc1ccc(S(=O)(=O)Nc2ccc3nc(C)sc3c2)cc1	-1.1	15.3	-0.5	2.8	-34.5*
N#C/C(=C\c1ccc(N2CCCCC2)o1)C(N)=O	-6.6	36.9*	21.2	7.0	0.0
CC1=C(C(=O)Nc2ccccc2)C(c2cccnc2)n2nc(SCc3ccccc3Cl)nc2N1 (stereo unspecified)	-1.2	-0.8	1.0	-3.8	-35.2*
Nc1sc(-c2ccccc2)n[n+]1Cc1cccc2cccnc12	-7.7	15.7	-0.5	-12.3	-42.9*
O=C(N/N=C/c1c[nH]c2ccccc12)c1ccc([N+](=O)[O-])cc1Cl	-13.1	6.2	3.1	-11.9	-47.8*
Nc1cc(=O)[nH]c(SCC(=O)Nc2ccc(S(=O)(=O)N3CCCCC3)cc2)n1	-1.9	1.3	0.9	-1.9	-0.8
O=C(Cc1ccccc1)Nc1cccc(-c2cn3cccnc3n2)c1	-1.9	-0.2	0.3	-1.2	19.5
COc1cc(NC(=O)c2cccc(C)c2)c(OC)cc1NC(=O)CN1CCCCC1	2.5	5.4	-0.1	-0.6	2.1
CCc1ccccc1NC(=O)Cn1ncc2c(C)n(Cc3ccccc3F)c(C)c2c1=O	-1.9	2.9	0.6	0.2	2.7
SMILES	D1 PAM	D1 ag	TRHR agonist	TRHR enhancer	D1 antagonist
COc1cccc(CNC(=O)C2CCN(S(=O)(=O)c3cnc[nH]3)CC2)c1	-0.6	4.9	0.5	-2.8	-39.1*
Cn1c(=NC(=O)C2CC2)sc2cccc(F)c21	-6.5	2.9	-0.3	1.0	-40.5*
COc1ccccc1N1CCN(C(=O)c2cc(-c3ccc(C)c(F)c3)on2)CC1	-0.9	2.0	0.4	-2.8	-80.7*
Cc1ccc(NC(=O)Cn2c(CCC(=O)O)ccc2-c2cccs2)cc1Cl	-14.7	2.4	-0.1	23.6	-68.9*
CN1CCC(N(C)S(=O)(=O)c2ccc(NC(=O)COc3ccc(F)cc3)cc2)CC1	-7.8	23.9	0.4	7.2	-25.7
CCOC(=O)Cn1cc(/C=C(\C#N)C(=O)N2CCOCC2)c2ccccc21	3.1	0.4	-0.4	0.1	-12.3
O=C(Nc1cccc(Cl)c1)N(CCN1CCOCC1)Cc1cccc(Cl)c1	-13.4	48.1*	-0.2	-1.0	-37.9*
COc1ccc(N2CCN(C(=O)C3CCCN(S(=O)(=O)c4ccc5c(c4)oc(=O)n5C)C3)CC2)cc1 (stereo unspecified)	-3.6	3.2	0.7	-4.1	-45.3*!
CCN(CC)CCNC(=O)c1ccc(NC(=O)c2ccccc2-c2ccc(C(F)(F)F)cc2)cc1	-2.8	70.0*	-0.4	-1.9	-18.7
COc1ccc(C(=O)COC(=O)CN2C(=O)C3C4C=CC(C5CC45)C3C2=O)cc1 (stereo unspecified)	0.2	9.2	0.1	2.9	-32.7*
O=C(Nc1cccc(F)c1)c1ccc2snnc2c1	-1.6	16.3	0.5	4.8	-30.8*
CCOc1ccccc1N(C)C(=O)Cn1cnc2onc(-c3ccc(F)cc3)c2c1=O	2.4	2.7	0.6	-6.7	-30.6*
COc1ccc(C)cc1S(=O)(=O)Nc1cccc(-c2cn3cccnc3n2)c1	-2.6	0.8	0.2	30.9*	-4.1
CC1CCCCC1NC(=O)COC(=O)c1c2c(nc3ccccc13)/C(=C/c1ccco1)CC2 (stereo unspecified)	-1.9	9.7	1.7	-1.5	-16.7
CC(C)N=C1SC(CC(=O)Nc2ccccc2)C(=O)N1C(C)C (stereo unspecified)	4.6	2.2	-0.2	-0.9	3.3
Cc1cc(-c2nc3ncccc3o2)ccc1NC(=O)COc1ccccc1C	-0.8	2.2	0.1	-2.6	-14.2
Cc1ccc(OCC(=O)NCC(=O)OCc2cc(=O)n3nc(CC(C)C)sc3n2)cc1	-8.8	0.7	-0.8	10.5	-36.4*
CCOc1cc(/C=N\NC(=O)CC(=O)NCCc2ccccc2)ccc1O	-3.8	1.8	-0.3	9.8	-22.7
Brc1ccc(NC2=Nc3ccccc3CC2)cc1	-5.6	1.9	2.9	-1.1	-30.0*
Cc1ccc(C)c(S(=O)(=O)c2nnn3c2nc(N2CCN(C)CC2)c2sccc23)c1	-5.8	3.5	-0.5	16.7	8.4
COc1ccc(-n2c(O)c(/C=N/NS(=O)(=O)c3ccc(C)cc3)c3ccccc3c2=O)cc1OC	1.1	53.1*	23.1	1.7	-6.2
